The values below come from PubChem BioAssay.

Activity calls are given as the source filed them.

Assay [1] is described as follows: small molecules captured by biotinylated probe aFSTL3 – biochemical, small-molecule microarray, fluorescence 635/667, stem cell growth factor project, primary screen (AID 1064).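 Also: measures binding of the biotinylated anti-FSTL3 antibody to printed compounds.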 The note with it: higher = more signal.
A short description of assay [2]: binders from COS7 lysate, DM2A8 probe, primary screen, torsin A project, cell lysate, small-molecule microarray, fluorescence 635/667 (AID 1065). As to conditions: higher = more signal, COS7 lysate expressing mutant human TOR1A.
The nature of assay [3]: small molecules captured by biotinylated probe aFGF2 – biochemical, small-molecule microarray, fluorescence 635/667, stem cell growth factor project, primary screen (AID 1067).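 Also: measures binding of biotinylated aFGF2 protein to printed compounds on slides; z-score merges feature fluorescence and signal-to-noise across triplicate slides.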 As to conditions: higher = more signal.
Assay [4] is described as follows: small molecules captured by biotinylated probe aFGF10 – biochemical, small-molecule microarray, fluorescence 635/667, stem cell growth factor project, primary screen (AID 1071).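 Also: score merges 667 nm spot intensity and signal to noise from triplicate slides.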 The note with it: higher = more signal.
In assay [5] the target is Neurogenic locus notch homolog protein 2 (Homo sapiens) (UniProt Q04721). The experiment in a line: small molecules binding Notch2 protein – biochemical, small-molecule microarray, 635 nm fluorescence, stem cell growth factors, primary screen (AID 1073). As to conditions: higher = more signal.
Assay [6] deals with Pro-neuregulin-1, membrane-bound isoform (Homo sapiens) (UniProt Q02297). In words: small molecules binding neuregulin-1 protein – biochemical, small-molecule microarray, fluorescence 635/667, psychiatric disease protein project, primary screen (AID 1075).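 Also: score combines 667 nm spot fluorescence with signal to noise.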 As to conditions: NRG1 binding, 635 nm fluorescence, higher = more signal.
Assay [7] relates to Neuregulin-1 EGF-like domain. The experiment in a line: small molecules binding NRG1 EGF domain – biochemical, small-molecule microarray, 635 nm fluorescence, primary screen (AID 1081).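 Also: binding of the protein to compounds printed on small-molecule microarray slides.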 The note with it: higher = more signal.
A short description of assay [8]: FRG1 expression reporter modulators in myotubes – cell-based, C2C12 myotubes, firefly/Renilla luciferase, luminescence, FRG1 inhibition for FSHD, primary screen (AID 1084). As to conditions: FRG1 promoter luciferase, higher = more signal, called active from +8 up or from −8 down.
The nature of assay [9]: small molecules captured by biotinylated probe aFST – biochemical, small-molecule microarray, fluorescence 635/667, stem cell growth factor project, primary screen (AID 1086).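 Also: score merges 667 nm fluorescence with signal-to-noise of each printed compound spot.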 As to conditions: higher = more signal.
The nature of assay [10]: binders of probe aHhip on microarray, primary screen, stem cell growth factor project, biochemical, small-molecule microarray, fluorescence 635/667 (AID 1087).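 Also: score merges spot fluorescence at 667nm with spot signal to noise ratio.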 The note with it: higher = more signal.
Assay [11] concerns PRMT1 (protein arginine N-methyltransferase 1). The experiment in a line: small molecules binding arginine methyltransferase PRMT1 – biochemical, small-molecule microarray, 635 nm fluorescence, primary screen (AID 1088).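 Also: binding of Prmt1 protein to compounds spotted on small-molecule microarray slides.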 The note with it: higher = more signal.
Assay [12] can be described thus: growth effects on S. cerevisiae YJM789 – YJM789 clinical isolate, OD600, 24 h, basal, primary screen (AID 1089).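 Also: growth of clinical yeast isolate S. cerevisiae YJM 789 seeded 1000 cells per well; test concentration not given here.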 As to conditions: higher = more signal, called active from +8 up or from −8 down.
Assay [13] is described as follows: S. pombe growth modifiers, basal conditions – strain 972, OD600, 24 h, no modulator, primary screen (AID 1090).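 Also: basal condition with compound alone and no growth modifier present; test concentration not given here.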 As to conditions: S. pombe 972 growth, higher = more signal, called active from +8 up or from −8 down.
A short description of assay [14]: budding yeast growth modifiers under rapamycin – strain BY4716, OD600, 96 h, primary screen (AID 1091). Also: test concentration not given here. As to conditions: S. cerevisiae BY4716 + rapamycin, higher = more signal, called active from +8 up or from −8 down.
The target in assay [15] is Torsin-1A-interacting protein 2 (Homo sapiens) (UniProt Q8NFQ8). The experiment in a line: small molecules binding lysate-expressed LULL1 – cell lysate, human LULL1 lysate, 635/667 nm fluorescence, primary screen (AID 1092).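 Also: probe is lysate of COS7 cells overexpressing human LULL1; score merges per-feature 667 nm fluorescence with signal-to-noise.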 The note with it: small-molecule microarray, hLULL1 lysate binding, 635 nm fluorescence; higher = more signal.
A short description of assay [16]: optical density change of DRC41 E. coli – strain DRC41, OD650, 24 h, E. coli filamentation project, primary screen (AID 1093).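 Also: MC1000 strain lacking acrAB efflux and sulA so SOS filamentation is blocked; test concentration not given here.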 As to conditions: E. coli DRC41 growth, higher = more signal, called active from +8 up or from −8 down.
Assay [17] in a line: probe aLefty2 binding to arrayed compounds – biochemical, biotinylated probe, 635/667 nm fluorescence, primary screen (AID 1094).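 Also: score merges spot fluorescence near 667 nm with spot signal-to-noise ratio.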 The note with it: small-molecule microarray, higher = more signal.
In assay [18] the test system is Noggin (protein binding on small-molecule microarray). In words: small molecules binding Noggin protein – biochemical, 635/667 nm fluorescence, primary screen (AID 1095).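 Also: score merges 667 nm feature fluorescence with signal to noise over triplicate slides.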 The note with it: 635 nm fluorescence, higher = more signal.
Assay [19] concerns the target Neurogenic locus notch homolog protein 3 (Homo sapiens) (UniProt Q9UM47). The experiment in a line: small molecules binding NOTCH3 protein – biochemical, 635/667 nm fluorescence, primary screen (AID 1096). As to conditions: small-molecule microarray, 635 nm fluorescence, higher = more signal.
The nature of assay [20]: probe aEGFR binding to arrayed compounds – biochemical, biotinylated probe, 635/667 nm fluorescence, primary screen (AID 1097).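 Also: probe is a biotinylated anti-EGFR antibody binding compounds printed on slides; score combines fluorescence near 667 nm and signal to noise of each spot.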 As to conditions: small-molecule microarray, higher = more signal.

Neurogenic locus notch homolog protein 2 (Homo sapiens), sequence (Q04721 whole entry, looked up, canonical isoform): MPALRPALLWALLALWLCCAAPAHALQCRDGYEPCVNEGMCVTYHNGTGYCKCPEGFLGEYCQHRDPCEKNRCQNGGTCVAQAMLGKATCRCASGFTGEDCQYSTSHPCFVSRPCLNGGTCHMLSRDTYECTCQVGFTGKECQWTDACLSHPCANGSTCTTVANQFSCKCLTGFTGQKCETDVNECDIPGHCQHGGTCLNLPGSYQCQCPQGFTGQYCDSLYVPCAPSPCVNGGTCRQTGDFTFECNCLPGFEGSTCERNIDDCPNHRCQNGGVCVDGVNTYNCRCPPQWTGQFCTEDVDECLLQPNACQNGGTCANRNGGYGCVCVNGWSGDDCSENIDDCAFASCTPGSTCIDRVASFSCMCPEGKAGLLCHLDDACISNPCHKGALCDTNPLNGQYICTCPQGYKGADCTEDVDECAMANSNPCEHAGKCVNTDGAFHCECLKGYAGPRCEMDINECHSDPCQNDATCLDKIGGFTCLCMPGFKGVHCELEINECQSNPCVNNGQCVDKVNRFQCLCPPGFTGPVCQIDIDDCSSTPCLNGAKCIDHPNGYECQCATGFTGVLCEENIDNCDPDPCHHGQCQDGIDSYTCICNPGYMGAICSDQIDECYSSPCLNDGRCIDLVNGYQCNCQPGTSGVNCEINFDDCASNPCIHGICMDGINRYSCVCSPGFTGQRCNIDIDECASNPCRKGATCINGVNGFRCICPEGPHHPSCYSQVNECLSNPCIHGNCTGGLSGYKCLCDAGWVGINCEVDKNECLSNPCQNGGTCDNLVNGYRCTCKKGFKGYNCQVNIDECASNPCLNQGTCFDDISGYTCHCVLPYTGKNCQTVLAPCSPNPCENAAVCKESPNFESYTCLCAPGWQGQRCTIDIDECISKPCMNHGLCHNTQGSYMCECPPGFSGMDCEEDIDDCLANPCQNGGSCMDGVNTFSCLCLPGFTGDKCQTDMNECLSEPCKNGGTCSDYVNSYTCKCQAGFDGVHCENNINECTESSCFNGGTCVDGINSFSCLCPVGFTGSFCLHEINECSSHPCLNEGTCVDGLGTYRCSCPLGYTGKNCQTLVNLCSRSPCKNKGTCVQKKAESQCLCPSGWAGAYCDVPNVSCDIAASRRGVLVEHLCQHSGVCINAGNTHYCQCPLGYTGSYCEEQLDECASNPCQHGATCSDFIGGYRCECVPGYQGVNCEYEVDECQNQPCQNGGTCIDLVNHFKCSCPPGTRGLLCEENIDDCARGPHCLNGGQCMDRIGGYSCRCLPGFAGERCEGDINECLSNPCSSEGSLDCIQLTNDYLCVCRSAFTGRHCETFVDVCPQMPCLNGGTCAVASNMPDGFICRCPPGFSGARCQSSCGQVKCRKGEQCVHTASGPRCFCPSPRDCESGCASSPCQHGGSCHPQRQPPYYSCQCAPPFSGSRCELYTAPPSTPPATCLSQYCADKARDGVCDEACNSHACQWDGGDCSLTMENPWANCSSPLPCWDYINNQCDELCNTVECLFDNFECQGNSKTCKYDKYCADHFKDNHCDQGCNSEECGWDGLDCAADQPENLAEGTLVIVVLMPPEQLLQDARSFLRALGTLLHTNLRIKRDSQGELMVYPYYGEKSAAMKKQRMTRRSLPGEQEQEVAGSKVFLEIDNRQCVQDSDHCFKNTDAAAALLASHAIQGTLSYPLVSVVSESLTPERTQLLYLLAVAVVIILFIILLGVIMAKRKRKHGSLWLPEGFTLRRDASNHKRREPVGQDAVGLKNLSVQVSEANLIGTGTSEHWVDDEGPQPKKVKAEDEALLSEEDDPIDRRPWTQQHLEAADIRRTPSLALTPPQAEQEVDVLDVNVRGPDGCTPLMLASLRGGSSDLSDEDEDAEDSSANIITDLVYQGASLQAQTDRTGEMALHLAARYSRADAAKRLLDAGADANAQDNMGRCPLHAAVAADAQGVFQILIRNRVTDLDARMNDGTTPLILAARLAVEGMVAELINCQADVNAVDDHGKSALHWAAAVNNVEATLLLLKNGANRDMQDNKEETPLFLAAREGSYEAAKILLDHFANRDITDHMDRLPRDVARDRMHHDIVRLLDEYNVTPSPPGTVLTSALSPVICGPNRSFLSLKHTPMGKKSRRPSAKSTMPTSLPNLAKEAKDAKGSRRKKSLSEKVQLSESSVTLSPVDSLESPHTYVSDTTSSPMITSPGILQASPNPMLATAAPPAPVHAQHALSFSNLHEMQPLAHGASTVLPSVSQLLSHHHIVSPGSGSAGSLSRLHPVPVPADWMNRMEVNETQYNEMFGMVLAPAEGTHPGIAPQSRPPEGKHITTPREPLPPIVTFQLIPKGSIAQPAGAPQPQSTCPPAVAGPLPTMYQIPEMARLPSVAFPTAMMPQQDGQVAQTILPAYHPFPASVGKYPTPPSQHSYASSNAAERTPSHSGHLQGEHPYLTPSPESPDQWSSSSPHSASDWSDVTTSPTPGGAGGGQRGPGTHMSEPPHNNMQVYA
Pro-neuregulin-1, membrane-bound isoform (Homo sapiens), sequence (Q02297 whole entry, looked up, the tested form may be a part, canonical isoform): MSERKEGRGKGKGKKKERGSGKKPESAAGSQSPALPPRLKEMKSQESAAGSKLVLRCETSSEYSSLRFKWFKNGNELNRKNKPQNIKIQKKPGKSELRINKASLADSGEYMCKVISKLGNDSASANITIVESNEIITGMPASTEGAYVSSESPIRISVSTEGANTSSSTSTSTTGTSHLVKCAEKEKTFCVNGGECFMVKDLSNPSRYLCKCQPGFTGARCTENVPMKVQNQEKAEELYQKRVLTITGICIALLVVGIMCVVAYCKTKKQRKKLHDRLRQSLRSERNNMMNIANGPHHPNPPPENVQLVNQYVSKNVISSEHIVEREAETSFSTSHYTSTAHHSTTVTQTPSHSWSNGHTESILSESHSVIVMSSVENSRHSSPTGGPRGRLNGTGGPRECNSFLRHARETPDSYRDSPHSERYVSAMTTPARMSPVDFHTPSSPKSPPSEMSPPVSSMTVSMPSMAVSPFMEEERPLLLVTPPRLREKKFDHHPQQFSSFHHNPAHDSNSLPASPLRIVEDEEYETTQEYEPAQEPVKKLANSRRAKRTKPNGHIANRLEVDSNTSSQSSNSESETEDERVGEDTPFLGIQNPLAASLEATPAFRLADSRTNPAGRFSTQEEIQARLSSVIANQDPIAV
Torsin-1A-interacting protein 2 (Homo sapiens), sequence (Q8NFQ8 whole entry, looked up): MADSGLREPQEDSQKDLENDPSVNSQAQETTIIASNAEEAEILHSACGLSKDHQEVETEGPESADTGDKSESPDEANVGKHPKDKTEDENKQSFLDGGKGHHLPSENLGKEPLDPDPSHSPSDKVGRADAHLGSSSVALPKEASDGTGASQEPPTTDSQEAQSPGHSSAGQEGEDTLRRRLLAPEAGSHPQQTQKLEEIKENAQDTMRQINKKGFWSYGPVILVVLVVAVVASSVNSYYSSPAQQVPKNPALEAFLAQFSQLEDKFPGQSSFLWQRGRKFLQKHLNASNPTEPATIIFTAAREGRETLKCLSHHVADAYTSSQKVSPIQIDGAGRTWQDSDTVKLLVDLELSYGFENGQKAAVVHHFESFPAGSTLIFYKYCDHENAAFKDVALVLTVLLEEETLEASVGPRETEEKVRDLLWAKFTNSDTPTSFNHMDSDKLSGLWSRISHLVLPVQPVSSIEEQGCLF

As to `COc1ccc([Si](C)(C)[C@H]2[C@H](CC(=O)N(CCO)Cc3ccccc3)O[C@@]3(C(=O)N(Cc4cccc(N5CCC5=O)c4)c4ccccc43)[C@@H]2C)cc1`, the composite z-score is 0.0204 in assay [1]; 0.906 in assay [2]; -0.131 in assay [3]; 0.55 in [4]; 0.629 in [5]; 1.18 in assay [6]. Also, the composite z-score in assay [7] is 1.07; in assay [9] it was -0.194; in assay [10], -0.13; in assay [11], 1.39; in [15], 1.64; in [17], -0.0188. In addition, the composite z-score in [18] was 0.847; in assay [19], 0.976; in [20], -0.0334. The z-score in assay [8] was -1.55 (inactive); in assay [12], -0.763 (inactive); in assay [13], -0.509 (inactive); in assay [14] it was 1.16 (inactive); in assay [16] it was 2.57 (inactive).

As to `[N-]=[N+]=NCc1ccccc1C[C@@]1(C(=O)NCC(O)CO)N=C(c2ccc(OCCCO)cc2)O[C@@H]1c1ccccc1CN=[N+]=[N-]` (stereo not given in full), the composite z-score in assay [1] is 0.178; in assay [2] it was -0.342; in [3] it was 0.0587; in assay [4], 0.939; in assay [5], 1.43; in assay [6], 1.34. For the same compound, the composite z-score in [7] is 1.21; in [9], 0.704; in [10], -0.115; in assay [11], 1.52; in [15] it was 3.68; in [17] it was 0.0942. The composite z-score was 0.875 in assay [18], 0.474 in assay [19] and -0.197 in [20]. Further, the z-score in [8] is -0.429 (inactive); in [12], -0.235 (inactive); in [13], 0.648 (inactive); in [14], 1.34 (inactive); in assay [16], 0.526 (inactive).

`COCCOC(=O)N1C(=O)[C@@]2(c3cc(C#CCC(C(=O)OC)C(=O)OC)ccc31)[C@H](c1ccccc1OCCO)N1[C@H](c3ccccc3)[C@H](c3ccccc3)OC(=O)[C@H]1[C@@H]2C(N)=O`: the composite z-score was -0.0037 in assay [1]; 0.532 in assay [2]; 0.0495 in assay [3]; 1.17 in assay [4]; 0.923 in assay [5]; 1.42 in [6]. The composite z-score in assay [7] came to 1.21; in assay [9] it was 0.0716; in assay [10], 0.107; in assay [11], 1.17; in [15], 2.74; in assay [17], 0.0074. Also, the composite z-score in [18] is 0.726; in assay [19], 1.1; in [20], -0.0346. In addition, the z-score was -0.885 (inactive) in [8]; 1.47 (inactive) in [12]; 0.951 (inactive) in assay [13]; 4.79 (inactive) in assay [14]; 1.12 (inactive) in [16].

In the case of `COc1cc2c(cc1OC)CN(C(=O)[C@@H]1[C@H]3C(=O)O[C@H](c4ccccc4)[C@H](c4ccccc4)N3[C@H](c3ccccc3OCCO)[C@@]13C(=O)Nc1ccc(C#CCNC(N)=O)cc13)CC2`, the composite z-score in assay [1] was determined as 0.309; in assay [2], 0.586; in assay [3] it was 0.0564; in assay [4], 0.837; in assay [5], 0.936; in assay [6], 0.852. In addition, the composite z-score in [7] was 1.07; in assay [9], 0.237; in assay [10], -0.074; in assay [11], 1.48; in assay [15], 2.61; in assay [17], 0.257. Further, the composite z-score in assay [18] was 1.09; in [19], 1.08; in [20], -0.0873. Besides, the z-score was 0.297 (inactive) in [8]; 0.443 (inactive) in [12]; 1 (inactive) in [13]; 3.09 (inactive) in assay [14]; 0.912 (inactive) in assay [16].

In the case of `CC(C)CNC(=O)[C@@]1(c2ccc([N+](=O)[O-])cc2)CC(=O)N(CC23CC4CC(CC(C4)C2)C3)[C@@H]1c1ccc(CO)cc1`, the composite z-score was determined as 0.158 in [1]; 1.83 in assay [2]; 0.0201 in [3]; 0.39 in assay [4]; 0.994 in [5]; 0.65 in assay [6]. In addition, the composite z-score in assay [7] is 1.19; in [9] it was -0.0554; in [10], 0.075; in assay [11], 1.52; in assay [15], 2.14; in assay [17], 0.0054. The composite z-score was 0.661 in assay [18], 0.708 in [19] and -0.0897 in assay [20]. Also, the z-score in assay [8] is -2.51 (inactive); in [12], -1.73 (inactive); in [13], -1.1 (inactive); in [14], 0.226 (inactive); in assay [16], 2.86 (inactive).

For `C=C[C@@H](COC(C)=O)N(Cc1ccc([N+](=O)[O-])cc1)S(=O)(=O)c1ccc(Br)cc1`, the composite z-score in assay [1] was 0.381; in assay [2] it was -0.339; in [3], 0.0258; in assay [4] it was 0.642; in assay [5], 1.1; in assay [6], 0.668. Further, the composite z-score in assay [7] was 1.12; in assay [9] it was 0.804; in assay [10], -0.21; in assay [11] it was 0.876; in [15], 1.25; in assay [17], 0.157. For the same compound, the figures for the composite z-score in [18], in [19] and in assay [20] were -0.0608, 0.733 and 0.158, respectively. The z-score is -1.5 (inactive) in assay [8]; -0.0928 (inactive) in assay [12]; -1.26 (inactive) in [13]; 3.93 (inactive) in assay [14]; 2.1 (inactive) in assay [16].

On to `C=CC[C@]1(C(=O)N2CCOCC2)N=C(c2ccc(OCCCO)cc2)O[C@H]1c1ccccc1`, for which the composite z-score came out at 0.744 in assay [1]; 0.905 in [2]; 0.0445 in [3]; 0.147 in [4]; 0.618 in assay [5]; 2.1 in assay [6]. The composite z-score was 1.25 in assay [7]; 0.374 in [9]; -0.251 in [10]; 0.74 in assay [11]; 3.56 in [15]; -0.0212 in assay [17]. In addition, the composite z-score was -0.243 in [18], 0.175 in assay [19] and -0.165 in assay [20]. Moreover, the z-score was 0.54 (inactive) in [8]; -1.8 (inactive) in assay [12]; -2.42 (inactive) in assay [13]; -1.67 (inactive) in assay [14]; 0.382 (inactive) in [16].

In the case of `CCCCC=C[C@@H](NC(=O)c1cccs1)c1ccccc1`, the composite z-score in assay [1] came to 0.144; in [2], 0.583; in assay [3] it was 0.121; in assay [4], 0.308; in assay [5], 1.1; in assay [6], 0.736. Moreover, the composite z-score in assay [7] was 0.858; in [9] it was 0.409; in assay [10] it was 0.913; in assay [11] it was -0.0502; in assay [15] it was 2.01; in assay [17] it was 0.0812. Moreover, the values for the composite z-score in assay [18], in assay [19] and in [20] were -0.222, 0.955 and -0.0746, respectively. In addition, the z-score in assay [8] was -3.42 (inactive); in [12] it was 0.464 (inactive); in [13] it was 0.845 (inactive); in [14], 1.72 (inactive); in assay [16], -0.312 (inactive).

Consider `CCCCC=C[C@@H](NC(=O)c1ccco1)c1ccccc1`, for which the composite z-score in [1] was -0.0252; in [2] it was 0.0908; in assay [3], 0.0603; in assay [4] it was 0.372; in assay [5], 0.929; in assay [6] it was 0.783. Besides, the composite z-score in [7] was -0.628; in assay [9] it was 0.199; in assay [10] it was 0.525; in assay [11], -0.568; in [15], 0.539; in [17], -0.0251. Also, the composite z-score in [18] is 0.103; in assay [19] it was 0.657; in [20] it was 0.0836. The z-score in assay [8] is 1.36 (inactive); in assay [12], 0.529 (inactive); in [13] it was 1 (inactive); in [14], 1.92 (inactive); in assay [16] it was -0.675 (inactive).
